Screens: PubChem BioAssay, Sanford-Burnham Center for Chemical Genomics
CYP2C19 inhib = inhibitors of human CYP2C19; CYP2C19 Supersomes, luciferin-H EGE luminescence, 30 min; inhibition, % at 5 µM; 21% of 96,000 active; P33261;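 active means CYP2C19 inhibition above a set limit at 5 µM in the primary screen, cut at about 50% in these data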
CYP2C19 act = increases human CYP2C19 enzyme activity | recombinant CYP2C19, luciferin-H EGE luminescence; stronger effect = higher value; 0 = fully inhibited enzyme, 1 = untreated enzyme | activation factor at 5 µM | AID 1025 | P33261 | 96,000 tested, under 10 active;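 active means activation factor of at least 2 at 5 µM in the primary screen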
CYP2C9 inh = human CYP2C9 inhibition. P11712. CYP2C9 Supersomes, luciferin-H conversion, luminescence. inhibition, % at 5 µM. 20% of 96,000 active. AID 777;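 active means blocking of liver enzyme CYP2C9 beyond about 50% at 5 µM, limit read from the data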
CYP2C9 act = activators of human CYP2C9 | P11712 | recombinant CYP2C9, luciferin-H conversion, luminescence; stronger effect = higher value; factor 1 = untreated enzyme, 0 = blocked | activation factor at 5 µM | 1.4% of 96,000 active;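 active means activation factor of 2 or more for CYP2C9 at a 5 µM dose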
PLAP activator = activators of human placental alkaline phosphatase; purified PLAP enzyme, luminescent substrate read-out; stronger effect = higher value; P05187; AID 696; activation fold at 20 µM; 1.2% of 96,000 active; in the data active means activation fold above about 2
Target sequence (P05187 whole entry, looked up): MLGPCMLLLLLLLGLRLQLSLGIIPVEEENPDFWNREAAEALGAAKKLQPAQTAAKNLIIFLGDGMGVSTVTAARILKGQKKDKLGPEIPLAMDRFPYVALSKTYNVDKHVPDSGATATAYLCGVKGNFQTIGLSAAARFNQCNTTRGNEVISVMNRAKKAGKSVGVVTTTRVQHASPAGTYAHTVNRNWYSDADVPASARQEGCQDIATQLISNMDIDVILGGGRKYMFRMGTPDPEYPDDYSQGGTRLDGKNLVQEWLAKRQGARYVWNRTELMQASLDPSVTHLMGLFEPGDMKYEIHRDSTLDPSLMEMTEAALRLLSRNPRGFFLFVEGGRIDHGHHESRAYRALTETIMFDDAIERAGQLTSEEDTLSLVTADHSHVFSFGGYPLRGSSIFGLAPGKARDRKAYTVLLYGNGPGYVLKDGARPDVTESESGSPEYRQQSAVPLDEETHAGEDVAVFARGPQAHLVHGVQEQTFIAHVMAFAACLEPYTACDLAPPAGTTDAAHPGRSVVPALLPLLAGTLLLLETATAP
Large screens that a line does not name were inactive. Rows were chosen to be rich in hits. Some 31% of all compounds tested hit in one or more screens of this group.

Cc1ccc(S(=O)(=O)N2CCN(C(=O)C3Cc4ccccc4CN3C(=O)c3ccco3)CC2)cc1 (stereo unspecified)	none
CCOc1cccc(SCc2noc(C(=O)NCC3CCCO3)c2C(=O)O)c1 (stereo unspecified)	CYP2C19 inhib 53.7, CYP2C9 inh 50.1
O=S(=O)(c1ccccc1)N1CCN(c2ncccn2)CC1	CYP2C9 inh 61.9
Cc1ccc(C(=O)Nc2nc3ccccc3n2CCN2CCCC2)cc1	PLAP activator 2.8
COc1cc(OC)c(OC)cc1CNCCNC(=O)c1nonc1N	none
CCn1cc(-c2cc(C(F)(F)F)n3nc(C(=O)O)cc3n2)c(C)n1	none
CC1CN(C(=O)c2cccc(C(=O)N3CC(C)OC(C)C3)c2)CC(C)O1 (stereo unspecified)	none
CC(C)Oc1ccc(C(=O)N2CCCC2C(=O)O)cc1 (stereo unspecified)	none
COc1ccc(NC(=O)C2OCCc3ccccc32)c(OC)c1 (stereo unspecified)	CYP2C19 inhib 91.4
O=C(Nc1nc(C2C3CC4CC(C3)CC2C4)cs1)c1cc2cc([N+](=O)[O-])ccc2oc1=O (stereo unspecified)	none
Cc1cc(-c2cccnc2)c(C#N)c(SCc2cccc(F)c2)n1	CYP2C19 inhib 69
COc1ccc(CCN2C(=O)CC(NCCc3ccc(S(N)(=O)=O)cc3)C2=O)cc1OC (stereo unspecified)	none
O=C(CSc1nccn1-c1ccccc1)c1ccc(Br)cc1	CYP2C19 inhib 61
NC(=O)Nc1ccc(Oc2c(F)c(F)c(F)c(F)c2F)cc1	none
COc1ccc(C(=O)OCC(=O)c2cc(OC)ccc2OC)c(OC)c1	CYP2C19 inhib 86.5, CYP2C9 act 3.1
CN(C)C(=O)Nc1cnc2ccccc2c1	none
CCNC(=O)N1c2ccc(OCC)cc2C(C)=CC1(C)C	CYP2C19 inhib 66.6, CYP2C9 inh 50.4
CCc1ccc2c(CN3CCN(S(=O)(=O)c4ccc5c(c4)OCCO5)CC3)cc(=O)oc2c1	CYP2C9 inh 53
COc1ccc(OC)c(S(=O)(=O)N2CCC(C(=O)Nc3cccc(C)c3C)CC2)c1	CYP2C9 act 2.5
CCn1c(SC(=O)NC2CCCCC2)nnc1-c1cccs1	CYP2C19 inhib 53.0
O=C(CNC(=O)c1ccco1)OCc1ccc(Cl)cc1	CYP2C19 inhib 81.5
CCOC(=O)c1c(NC(=O)CSc2nc3ccccc3s2)sc(C)c1C	CYP2C9 inh 65.0
Cc1nnc(C)c2c(C)n(C(c3ccccc3)c3ccccc3)c(C)c12	CYP2C9 inh 56.0
CCCCNC(=O)c1onc(CSc2ccccc2)c1C(=O)O	CYP2C9 inh 56.9
CN1CCC(N(C)C(=O)CCc2nc3ccccc3c(=O)[nH]2)CC1	none
CSCCC(NS(=O)(=O)c1ccc2ccccc2c1)C(=O)O (stereo unspecified)	none
O=C(COC(=O)c1ccccn1)NCc1ccccc1	CYP2C19 inhib 69
CCCS(=O)(=O)N1CCC(C(=O)N2CCOCC2)CC1	none
COc1cccc(OC)c1C(=O)N1CCN(Cc2ccncc2)CC1	CYP2C19 inhib 78.3, CYP2C9 inh 62.6
Cc1c(Cl)cccc1NC(=O)CCCN1C(=O)CCC1=O	none
CCCCc1c(O)nc(SCC(=O)NC(C)(C)C)n(-c2ccccc2C)c1=O	none
C=CCSc1ncccc1C(=O)NCc1ccccc1	CYP2C19 inhib 88.0
CCC(=O)c1ccc(O)c(CC=C(C)C)c1	CYP2C19 inhib 57.8, CYP2C9 inh 64.2
O=C(CN(CCN1CCOCC1)C(=O)Cn1nnc(-c2ccc(F)cc2)n1)NC1CCCCC1	none
CCOC(=O)c1cc2sccc2n1CC(=O)N1CCCc2ccccc21	CYP2C19 inhib 98, CYP2C9 inh 94
Cc1nc(N2CCN(S(=O)(=O)c3ccccc3)CC2)c2cc(-c3ccccc3)sc2n1	CYP2C9 inh 52.6
CC1(C)Cc2c(C#N)c(OCC(=O)c3ccccc3)nc(-c3ccoc3)c2CO1	none
Cc1cc(C(C)(C)C)oc1C(=O)N(CC(=O)NC1CCCC1)c1cccc(C(F)(F)F)c1	none
COC(=O)c1ccc(C)c(NC(=O)CN(c2ccc3c(c2)OCO3)S(C)(=O)=O)c1	CYP2C19 inhib 70, CYP2C9 inh 69
COc1ccc(Cc2nnc(SCc3nc4ccccc4c(=O)[nH]3)n2C)cc1	CYP2C9 inh 62
CCOC(=O)C1CCN(c2ncnc3c2oc2ccc(Cl)cc23)CC1	CYP2C19 inhib 80, CYP2C9 inh 53
CN(Cc1ccccc1)C(=O)CSc1nc2ccccc2c(=O)n1Cc1ccco1	CYP2C19 inhib 97, CYP2C9 inh 100
CCN(CC)c1nc(=S)nc(NC(C)(C)C)[nH]1	none
Cc1ccc(C(=O)N2CCN(c3ccc([N+](=O)[O-])c(NCc4ccco4)c3)CC2)cc1	CYP2C9 inh 74
